Screens: PubChem, National Center for Advancing Translational Sciences (NCATS)
ATXN2 expr inh = ATXN2 expression inhibition; HEK-293 ATXN2-luciferase reporter, luminescence, 24 h; Potency, µM (top dose mostly 57 µM), without a hit: at the highest dose activity change, negative = inhibition, hits mostly inhibitors; hit rate 0.72% among 360,000; AID 1745845; note: % is set by controls: 0 for no effect and ±100 for the full control effect; nearly all actives have a fitted effect of over 55% in size
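qHTS (up to 57 uM final) was run with 24 h compound exposure of reporter cells at 37 °C. Each well was multiplexed: SteadyGlo luminescence measured ATXN2-luciferase expression after a fluorogenic Gly-Phe-AFC viability readout (25 uM final).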
HepG2 viability = counter-screen for TGF-b inhibitors: cytotoxicity in HepG2 cells | HepG2 CAGA-GFP viability, ATP luminescence, 18 h | Potency, µM (top dose mostly 46.1 µM), inactives show at the top dose activity change, negative = cytotoxicity, hits mostly cytotoxic | hit rate 0.76% among 410,000
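HepG2 CAGA-GFP cells (1000/well, DMEM with 1% FBS) received compound, then TGF-beta at 500 pg/mL final, and were incubated 18 hours at 37 degrees C. Viability was read by CellTiter-Glo luminescence. Media-only wells were set as complete cell-killing and DMSO as no toxicity.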
A549 tox = A549 cytotoxicity, counter-screen for Nrf2 inhibitors; hit rate 0.16% among 390,000; Potency, µM (highest dose often 46 µM), inactives show top-dose activity change, negative = cytotoxicity, hits mostly inhibitors; AID 504648; A549 ARE-Fluc cells, CellTiter-Fluor viability, 18-24 h; note: % is set by controls: 0 for no effect and ±100 for the full control effect
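Cytotoxicity counterscreen: CellTiter-Fluor fluorescence was measured in A549 ARE_Fluc cells after 18-24 h of compound exposure in a concentration series. The subsequent BugLite luminescent read reports ARE-luciferase activity.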
Nrf2 block = blocks Nrf2 signaling | Potency, µM (doses to about 46 µM), inactives show at the top dose activity change, negative = inhibition, actives largely listed as inhibitors | hit rate 2.1% among 360,000 | A549 ARE-Fluc reporter, luciferase luminescence, 18-24 h; note: % is set by controls: 0 for no effect and ±100 for the full control effect; nearly all actives have a fitted effect of over 60% in size
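In this cell-based qHTS, ARE-driven firefly luciferase in A549 cells reports Nrf2 activity; the luminescent signal after BugLite lysis is the measured value, with a prior CellTiter-Fluor read for cell health.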
TGFb SMAD3 inh = TGF-b pathway inhibition | HepG2 CAGA-GFP TGF-b/SMAD3 reporter, GFP fluorescence, 18 h; TGF-beta stimulated, 500 pg/mL final | Potency, µM (series often up to 46.1 µM), for the others: top-dose activity, negative = inhibition, most hits filed as inhibitors | hit rate 1.2% among 410,000; note: % is set by controls: 0 for no effect and ±100 for the full control effect; nearly all actives have a fitted effect of over 65% in size
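Inhibition was scored as loss of TGF-beta-induced (500 pg/mL final, 18 hours, 37 degrees C) GFP in HEPG2 cells carrying a CAGA-GFP reporter, in DMEM with 1% FBS. Well GFP was summed per cell; Activity was normalised to unstimulated and stimulated DMSO wells, then concentration-response fitting.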
S2 tox = cell viability loss in ATXN counter-screen; S2 cells (HEK-293 line with an ATXN2-luciferase reporter) viability, CellTiter-Fluor protease fluorescence, 24 h; Potency, µM (titrated, usually from 56.7 µM), most hits filed as cytotoxic; hit rate 0.49% among 400,000; AID 651635; note: nearly all actives have a fitted effect of over 40% in size
Numbers without * were called inactive; ! = not active in a repeat; [ ] = another dose, or the depositor's remark. A selection: hits, their analogues and other compounds. The true share with any hit is near 3.8%. Calls come from the whole dose curve; as a rule, active = well fitted curve in the direction sought with a large enough effect; inconclusive = small, poorly fitted or top-dose-only effect, or another doubt; inactive = no such curve, though single readings can be large; an effect the other way counts as inactive or inconclusive. Potency is the fitted concentration of half-maximal effect.

Screening O=C(C1CCCN(S(=O)(=O)c2ccc(Br)s2)C1)N1CCCCCC1 (stereo not drawn) returned ATXN2 expr inh -24%, HepG2 viability -6%, A549 tox 4%, TGFb SMAD3 inh inconclusive and S2 tox inactive.
`CCN1CCc2c(sc(NC(=O)c3ccc(S(=O)(=O)N(C)C4CCCCC4)cc3)c2C(N)=O)C1` gave ATXN2 expr inh inconclusive, HepG2 viability 11µM*, A549 tox -9%, TGFb SMAD3 inh inconclusive and S2 tox inactive.
`CCOC(=O)c1sc(NC(=O)CSc2ncn(-c3ccccc3)n2)nc1C` gave ATXN2 expr inh -3%, HepG2 viability -2%, A549 tox 0%, Nrf2 block -14%, TGFb SMAD3 inh 6% and S2 tox inactive.
For CCOC(=O)c1ccc(N2C(=O)c3n[nH]c(-c4cccs4)c3C2c2ccc(C(C)C)cc2)cc1 (stereo not drawn) the results were ATXN2 expr inh 5%, HepG2 viability 1%, A549 tox inconclusive, Nrf2 block 23µM*, TGFb SMAD3 inh inconclusive and S2 tox inactive.
For O=C(C[C@H]1C[C@@H]2c3cc(NC(=O)c4cccnc4)ccc3O[C@@H]2[C@H](CO)O1)NCc1ccncc1 the results were ATXN2 expr inh 11%, HepG2 viability -12%, TGFb SMAD3 inh 6% and S2 tox inactive.
`Oc1ccc(C[C@H]2CNCCN2CCc2cccc(F)c2)cc1` gave ATXN2 expr inh -3%, HepG2 viability -9%, A549 tox 0%, Nrf2 block inconclusive, TGFb SMAD3 inh -4% and S2 tox inactive.
For N=c1c2ccccc2nnn1-c1cccc(C(F)(F)F)c1 the results were ATXN2 expr inh 36%, HepG2 viability -4%, A549 tox -9%, Nrf2 block -28%, TGFb SMAD3 inh 1% and S2 tox inactive.
`COc1ccc(C(c2c(C)[nH]n(-c3ccccc3)c2=O)c2c(C)[nH]n(-c3ccccc3)c2=O)cc1OC` gave ATXN2 expr inh 13%, HepG2 viability -34%, A549 tox -4%, Nrf2 block 15%, TGFb SMAD3 inh -20% and S2 tox inconclusive.
CC(=NNC(=S)N1CC2CCC(CC2)C1)c1cnccn1 was read as ATXN2 expr inh inconclusive, HepG2 viability -49%, A549 tox inconclusive, Nrf2 block inconclusive, TGFb SMAD3 inh 3.2µM* and S2 tox inconclusive.
For CCOc1ccccc1NC(=O)Nc1ccc2nc(N3CCN(C)CC3)cc(C)c2c1 the results were ATXN2 expr inh inconclusive, HepG2 viability 7.9µM*, A549 tox inconclusive, Nrf2 block inconclusive and TGFb SMAD3 inh inconclusive.
Cc1cccc(COCC(Cc2ccccc2)N2CCN(C(=O)c3cccc(C)c3)CCC2=O)c1 (stereo not drawn) was read as ATXN2 expr inh -29%, HepG2 viability -30%, A549 tox -8%, Nrf2 block -11%, TGFb SMAD3 inh inconclusive and S2 tox inconclusive.
COc1cc(CCC(=O)NCc2ccc3c(c2)CCN3C(=O)c2cccc(C)c2)cc(OC)c1OC was read as HepG2 viability -2%, A549 tox 11% and TGFb SMAD3 inh -3%.
Screening COc1ccc(N(Cc2cccs2)C(=O)COc2cc(C)c(Cl)c(C)c2)cc1 returned HepG2 viability -28%, A549 tox -1%, Nrf2 block inconclusive and TGFb SMAD3 inh 16µM*.
For Cc1cc2c(cc3c(=O)n(CC(=O)NCCCN4CC(C)CC(C)C4)ncn32)s1 (stereo not drawn) the results were ATXN2 expr inh 7%, HepG2 viability 8%, A549 tox 9%, Nrf2 block 18%, TGFb SMAD3 inh 7% and S2 tox inactive.
`Cc1ccc(Nc2c3c(nc4nncn24)CCC3)c(C)c1` gave HepG2 viability -4%, A549 tox 8%, Nrf2 block 18% and TGFb SMAD3 inh inconclusive.
Cc1ccc(S(=O)(=O)c2nc(-c3cccs3)oc2SCc2ccc(F)cc2)cc1 was read as ATXN2 expr inh 6%, HepG2 viability -22%, A549 tox -1%, Nrf2 block -13%[9.27 µM], TGFb SMAD3 inh -2% and S2 tox inconclusive.
Screening Cc1ccccc1CN1[C@@H](CC2CCCCC2)COCCS1(=O)=O returned ATXN2 expr inh -33%, HepG2 viability 11µM*!, A549 tox -2%, Nrf2 block inconclusive, TGFb SMAD3 inh 11µM* and S2 tox inconclusive.
For Cc1ccc(S(=O)(=O)Nc2ccc(Br)cc2C(NCC(=O)O)c2ccccc2)cc1 (stereo not drawn) the results were ATXN2 expr inh 3%, HepG2 viability -4%, A549 tox -8%, Nrf2 block -17%, TGFb SMAD3 inh inconclusive and S2 tox inactive.
`Cc1c(C(=O)N2CCCC2)oc2c1-c1nn(CC(=O)NC(C)c3ccccc3)cc1CC2` (stereo not drawn) gave HepG2 viability -7%, A549 tox -4%, Nrf2 block 18µM* and TGFb SMAD3 inh inconclusive.
Cc1ccc(C(=O)NCC(c2ccc3c(c2)OCO3)N2CCN(c3ccc(F)cc3)CC2)cc1 (stereo not drawn) was read as ATXN2 expr inh inconclusive, HepG2 viability -35%, A549 tox -15%, TGFb SMAD3 inh inconclusive and S2 tox inconclusive.
CC(C)COc1ccc(C(=O)Nc2onc3c2CCCC3)cc1 was read as ATXN2 expr inh -20%, HepG2 viability -37%, A549 tox 4%, Nrf2 block inconclusive, TGFb SMAD3 inh 1% and S2 tox inactive.
For O=[N+]([O-])c1cncc([N+](=O)[O-])c1Nc1cccc(O)c1 the results were ATXN2 expr inh 20µM*, HepG2 viability -29%, A549 tox -23%, Nrf2 block -4% and TGFb SMAD3 inh inconclusive.
`COc1ccc(-c2csc3ncnc(N4CCN(c5ccccc5OC)CC4)c23)cc1` gave ATXN2 expr inh 32µM*, HepG2 viability -1%, A549 tox inconclusive, Nrf2 block 23µM*, TGFb SMAD3 inh inconclusive and S2 tox inconclusive.
C=C1C(=O)C=C2CN(C(=O)c3ccccc3)[C@@](Cc3ccc(F)cc3)(C(=O)OC)[C@@H]12 was read as ATXN2 expr inh 3.2µM*, HepG2 viability 3.2µM*, A549 tox 10µM*, Nrf2 block 13µM*, TGFb SMAD3 inh 1.8µM* and S2 tox 4.5µM*.
For COc1ccc(OCC(=O)Nc2c(C(=O)N(CCN(C)C)Cc3ccco3)oc3ccccc23)cc1 the results were ATXN2 expr inh -37%, HepG2 viability -51%, A549 tox 0%, Nrf2 block -14%, TGFb SMAD3 inh 22µM* and S2 tox inactive.
